Experimental data published in PubChem BioAssay (NCI).
Compounds without any hit were thinned out: in the full panel of roughly 83,000, 20% have a hit.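 Treatment: one concentration, 48 hours, 96-well format. Scoring: percent growth, with anything below 10 considered active.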 Activity calls are given as the source filed them.

test system: UACC-62 melanoma; assay: NCI-60 one-dose screen, 48 h (100 = growth as untreated, 0 = no growth, -100 = all killed); conditions: 10 µM unless noted
Description: Growth inhibition of the UACC-62 human tumor cell line is measured as a screen for anti-cancer activity. Cells are grown in 96 well plates and exposed to the test compound for 48 hours. Compounds are tested at a single concentration, which is 10^-5 M for most compounds. The reported endpoint is percent growth (GI% or GIPRCNT), where numbers from 0 - 100% represent growth inhibition, and numbers from -100% - 0 represent cell death. For example, a value of 40 represents 60% growth inhibition. A value of 0 means no net growth occurred over the course of the experiment. A value of -40 indicates 40% of cells at the beginning of the experiment died by the end of the experiment. A value of -100 means all cells are dead at the end of the experiment.
NCI-60 Human Tumor Cell Lines Screen was performed using the standard one-dose NCI protocol, which is described in more detail at https://dtp.cancer.gov/discovery_development/nci-60/default.htm.
Compounds with GIPRCNT values below 10 were considered active. Activity score was based on GIPRCNT using the following formula: […]
Score is 0 for GIPRCNT values of 100 or above, 50 for GIPRCNT values of 0, and 100 for GIPRCNT values of -100.

Row | SMILES | growth
1 | O=C1OCC2=C1C(c1ccccc1)c1cc3c(cc1N2)OCO3 (stereo not given) | 31% (inactive)
2 | COC(=O)[C@H](Cc1ccccc1)NC(=O)c1csc([C@@H](C[C@H](C(C)C)N(C)C(=O)[C@@H](NC(=O)[C@H]2CCCCN2C)C2CC2)OC(C)=O)n1 | 36.3% (inactive)
3 | CC1(C)N=C(N)N=C(N)N1c1ccc(OCCCNC(=O)Nc2ccc(S(=O)(=O)F)cc2)c(Cl)c1 | 23.7% (inactive)
4 | COc1cc(/C=C/[N+](=O)[O-])c([N+](=O)[O-])cc1OC | -7.94% (active)
5 | CC[C@H](C)[C@H](NC(=O)[C@H]1CCCCN1C)C(=O)N(C)[C@H](C[C@@H](O)c1nc(C(=O)N[C@@H](Cc2ccccc2)C[C@H](C)C(=O)O)cs1)C(C)C | 41.1% (inactive)
6 | COC(=O)[C@@H](NC(=O)c1cn(CCC2CCCCC2)c2ccccc12)C(C)(C)C | 38.1% (inactive)
7 | Cc1cc(N(CCCl)CCCl)ccc1C=Nc1ccccc1-c1ccccc1 | 6.46% (active)
8 | C[C@@]1(CCCCCCCCCc2ccc(O)cc2)C[C@]2(C)OC(=O)C[C@@H]2OO1 | 95.2% (inactive)
9 | CC(=O)OC[C@]1(C)C=C2C(=O)[C@](C)(O)C3(CC3)C(C)=C2[C@H]1O | -84.4% (active)
10 | CCn1c2ccccc2c2cc(C(=O)c3cccc4c3CCCN4)ccc21 | 92.2% (inactive)
11 | CN1CCCCC1C(C)(O)c1ccccc1 (stereo not given) | 104% (inactive)
12 | CC(C)CCC1(CCCl)C(=O)NC(=O)NC1=O | 97.6% (inactive)
13 | O=C1N[C@@H]2[C@@H](O)[C@@H](O)[C@H](O)C[C@H]2c2cc3c(c(O)c21)OCO3 | -48.3% (active)
14 | COc1cc([N+](=O)[O-])c2nc(C)ccc2c1[N+](=O)[O-] | 86.7% (inactive)
15 | CNCc1cccnc1 | 108% (inactive)
16 | ClCCN(CCCl)c1ccc(-n2cnc3c(Cl)ncnc32)cc1 | 31.5% (inactive)
17 | CCCC[C@H](NC(=O)[C@H]1CCCN1C)C(=O)N(C)[C@H](C[C@@H](OC(C)=O)c1nc(C(=O)N[C@@H](Cc2ccccc2)C[C@H](C)C(=O)OCC)cs1)C(C)C | 43.4% (inactive)
18 | c1ccc(Nc2nc(-c3ccccc3)c[se]2)cc1 | 78.7% (inactive)
19 | CC1(C)N=C(N)N=C(N)N1c1ccc(CCC(=O)Nc2ccc(S(=O)(=O)F)cc2)c(Cl)c1 | 16.9% (inactive)
20 | O=C(CCCCCCC(=O)Nc1ccc(N(CCCl)CCCl)cc1)NO | 14.5% (inactive)

Row | SMILES | growth
21 | Clc1ccc(CSC(Cn2ccnc2)c2ccc(Cl)cc2Cl)cc1 (stereo not given) | 29.5% (inactive)
22 | CCOC(=O)c1c(C)n(Cc2ccccc2)c2cc(CN(C)C)c(O)cc12 | 58.4% (inactive)
23 | COc1ccc(S(=O)(=O)N(Cc2ccc3c(c2)C=CC(C)(C)O3)c2ccccc2)cc1OC | 79.1% (inactive)
24 | COc1cc(/C=N/C2=C(C#N)C(c3ccco3)c3c(c4cc(C)ccc4oc3=O)O2)cc(OC)c1OC (stereo not given) | 55.6% (inactive)
25 | CCOC(=O)N[C@H]1CCc2c(Br)c(OC)c(OC)c(OC)c2-c2ccc(SC)c(=O)cc21 | 38.7% (inactive)
26 | ClCCN(CCCl)c1ccc(/C=N\N=C\c2ccc(N(CCCl)CCCl)cc2)cc1 | 24.5% (inactive)
27 | CC(=O)OC1CCC2(C)C(CCC3C2CC(=O)C2(C)C3CC(Sc3ccc(N(CCCl)CCCl)cc3)C2C(C)=O)C1 (stereo not given) | 67.9% (inactive)
28 | Cc1cc(N(CCCl)CCCl)ccc1C=Nc1cccnc1 | 46.6% (inactive)
29 | Cc1ccc2c(C(C[N+](=O)[O-])c3cccs3)c(-c3ccccc3)[nH]c2c1 (stereo not given) | 38.3% (inactive)
30 | CC1[C@H](C)OC(=O)CC(O)CC(O)CC(O)CCC(O)C(O)C[C@]2(O)CC(O)C(C(=O)O)C(CC(OC3O[C@H](C)[C@@H](O)[C@H](N)[C@@H]3O)/C=C/C=C/C=C/C=C/CC/C=C/C=C/[C@H](C)[C@H]1O)O2 (stereo not given in full) | 109% (inactive)
31 | COC(=O)C1CCC(NC(=O)c2csc([C@@H](C[C@H](C(C)C)N(C)C(=O)[C@@H](NC(=O)[C@H]3CCCCN3C)C(C)C)OC(C)=O)n2)CC1 (stereo not given in full) | 48.1% (inactive)
32 | NC(=O)CNc1ccc([As]=[As]c2ccc(NCC(N)=O)cc2)cc1 (stereo not given) | 26.1% (inactive)
33 | O=C(CCCC1CCCCC1)OCC(Cl)(Cl)Cl | 98.9% (inactive)
34 | C=CCc1cc2c(cc1OCC)OCO2 | 108% (inactive)
35 | CC1(C)N=C(N)N=C(N)N1c1ccc(CCCCc2ccc(Cl)c(S(=O)(=O)F)c2)c(Cl)c1 | 16.2% (inactive)
36 | CN1CCC(O)(c2ccc(F)cc2)C(C(=O)c2ccc(F)cc2)C1 (stereo not given) | 100% (inactive)
37 | CC1=C(CNO)C2=C(C)C3(CC3)[C@@](C)(O)C(=O)C2=C1 | 28.7% (inactive)
38 | COC(=O)[C@H](Cc1c[nH]c2ccccc12)NC(=O)[C@@H](OC)[C@@H]1Cc2cc3cc(OC4CC(OC5CC(O)C(O)C(C)O5)C(O)C(C)O4)c(C)c(O)c3c(O)c2C(=O)[C@H]1OC1CC(OC2CC(OC3CC(C)(O)C(O)C(C)O3)C(O)C(C)O2)C(O)C(C)O1 (stereo not given in full) | -52.7% (active)
39 | O=C1CN=C(c2ccc(Cl)cc2)c2sccc2N1 | 91.6% (inactive)
40 | CCCCCCCCCCCCCCCCCC1OC[C@H](COC(=O)O[C@@H](C(=O)O[C@H]2C[C@@]3(O)[C@@H](OC(=O)c4ccccc4)[C@@H]4[C@]5(OC(C)=O)CO[C@@H]5C[C@H](O)[C@@]4(C)C(=O)[C@H](OC(C)=O)C(=C2C)C3(C)C)[C@@H](NC(=O)c2ccccc2)c2ccccc2)O1 (stereo not given in full) | 46.8% (inactive)
